Data taken from PubChem BioAssay (NCI).
The panel holds about 79,000 compounds, 15% with a hit somewhere; the sample as a whole holds those more often. Active and inactive are the calls of the source. Rule as the data show it: active = growth inhibition above about 70%; inactive = the rest.

Legend:
[1] = NCI Yeast Anticancer Drug Screen. Data for the wt1 strain (AID 149);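 also: 0% = growth of vehicle-treated wt1 cultures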; details: S. cerevisiae wt1 strain (SPY 50644) growth inhibition, stronger effect = higher value
Summary of the method: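 wt1 yeast, compound-treated; % growth inhibition vs vehicle control.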

[2] = NCI Yeast Anticancer Drug Screen. Data for the rad50EPP+ strain (AID 151);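 also: 0% = growth of vehicle-treated control cultures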; details: S. cerevisiae rad50 mutant strain, stronger effect = higher value
Summary of the method: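 Measured: growth inhibition of rad50EPP+ yeast. Reference: vehicle-treated controls. Screen uses strains with defined genetic alterations in DNA damage repair or cell cycle control.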

[3] = NCI Yeast Anticancer Drug Screen. Data for the mgt1 strain (AID 153); details: S. cerevisiae mgt1 mutant growth inhibition, stronger effect = higher value
Summary of the method: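 Compounds were applied to mgt1 mutant yeast, and growth was then compared against vehicle-treated control cultures to give percent inhibition.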

[4] = NCI Yeast Anticancer Drug Screen. Data for the rad50 strain (AID 155);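 also: 0% = growth of vehicle-only cultures of the same strain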; details: S. cerevisiae rad50 strain growth inhibition, stronger effect = higher value
Summary of the method: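 Genetically altered yeast (DNA repair pathway); compound treatment; growth inhibition vs vehicle ctrl.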

[5] = NCI Yeast Anticancer Drug Screen. Data for the mec2-1 strain (AID 157); details: S. cerevisiae mec2-1 strain, stronger effect = higher value
Summary of the method: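 Compounds were applied to mec2-1 yeast cells. Their growth was then compared with that of vehicle-treated cultures to give growth inhibition.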

[6] = NCI Yeast Anticancer Drug Screen. Data for the sgs1 mgt1 strain (AID 161);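 also: 0% = growth of cultures given vehicle only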; details: S. cerevisiae sgs1 mgt1 strain, stronger effect = higher value
Summary of the method: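 Growth of a repair-deficient yeast mutant was monitored after compound treatment and expressed as inhibition relative to vehicle-treated cultures.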

[7] = NCI Yeast Anticancer Drug Screen. Data for the CLN2oe strain (AID 163);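 also: 0% = growth of vehicle-only control cultures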; details: S. cerevisiae CLN2oe strain, stronger effect = higher value
Summary of the method: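 Cells of an engineered yeast line with disturbed cell-cycle regulation are treated with compound. Inhibition of growth is then calculated relative to the vehicle-treated reference.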

[8] = NCI Yeast Anticancer Drug Screen. Data for the cln2 rad14 strain (AID 165);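 also: 0% = growth equal to vehicle treated cultures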; details: S. cerevisiae cln2 rad14 strain, stronger effect = higher value
Summary of the method: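 Strain: cln2 rad14 yeast, altered in cell cycle control and DNA damage repair. Read-out: growth inhibition vs vehicle.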

[9] = NCI Yeast Anticancer Drug Screen. Data for the bub3 strain (AID 167); details: S. cerevisiae bub3 mutant strain, stronger effect = higher value
Summary of the method: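 Yeast carrying a defined mutation is treated with each compound, and growth is compared with that of vehicle-exposed cells to give inhibition.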

[10] = NCI Yeast Anticancer Drug Screen. Data for the wt2 strain (AID 169);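 also: 0% = growth of vehicle-treated yeast cultures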; details: S. cerevisiae wt2 strain growth inhibition, stronger effect = higher value
Summary of the method: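 Growth of compound-treated yeast is measured and expressed as inhibition relative to vehicle-only controls.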

[11] = NCI Yeast Anticancer Drug Screen. Data for the mlh1 strain (AID 171);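 also: 0% = growth of vehicle-treated control cultures of the same strain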; details: S. cerevisiae mlh1 strain growth inhibition, stronger effect = higher value
Summary of the method: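 Test agents were incubated with yeast bearing a defined DNA damage repair or cell cycle control alteration; values are growth inhibition normalised to vehicle-treated cultures.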

[12] = NCI Yeast Anticancer Drug Screen. Data for the sgs1 strain (AID 173);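 also: 0% = growth of vehicle-only control cultures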; details: S. cerevisiae sgs1 mutant, stronger effect = higher value
Summary of the method: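 Strain with an altered DNA repair or cell cycle pathway exposed to compound. Growth then measured. Value = inhibition versus vehicle control.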

[13] = NCI Yeast Anticancer Drug Screen. Data for the mlh1 rad18 strain (AID 175); details: S. cerevisiae mlh1 rad18 strain growth inhibition, stronger effect = higher value
Summary of the method: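 A repair-deficient yeast strain is exposed to test compound, and growth is scored relative to vehicle-treated controls.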

[14] = NCI Yeast Anticancer Drug Screen. Data for the rad18 strain (AID 177); details: S. cerevisiae rad18 mutant growth inhibition, stronger effect = higher value
Summary of the method: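 DNA-repair-defective yeast; compound treatment; growth inhibition scored against vehicle.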

[15] = at 5.0 µM (retest, dose inferred, filed as 0.5)
[16] = at 50.0 µM (retest, dose inferred, filed as 5.0)

Measured: growth inhibition

Nc1cc(N)c(N=Nc2cccc3c(S(=O)(=O)O)cccc23)cc1N=Nc1cc([N+](=O)[O-])ccc1O
active: [6]; [16] 84% | [8]; [16] 92% | [9]; [16] 79% | [9]; at 50.0 µM 70.8%
inactive: [1]; at 1.2 µM 7% | [1]; at 3.7 µM 13% | [1]; at 11.0 µM 7% | [1]; at 33.0 µM 8% | [1]; at 100.0 µM 19% | [2]; at 1.2 µM -11% | [2]; at 3.7 µM 3% | [2]; at 11.0 µM -4% | [2]; at 33.0 µM -4% | [2]; at 100.0 µM 38% | [3]; at 1.2 µM -19% | [3]; at 3.7 µM 8% | [3]; at 11.0 µM 9% | [3]; at 33.0 µM 12% | [3]; at 100.0 µM 65% | [4]; at 1.2 µM 15% | [4]; at 3.7 µM 10% | [4]; [15] 46% | [4]; at 11.0 µM 8% | [4]; at 33.0 µM 6% | [4]; [16] 61% | [4]; at 50.0 µM 38.5% | [4]; at 100.0 µM 54% | [5]; at 1.2 µM 1% | [5]; at 3.7 µM -11% | [5]; [15] 64% | [5]; at 11.0 µM -11% | [5]; at 33.0 µM -17% | [5]; [16] 69% | [5]; at 50.0 µM 4.9% | [5]; at 100.0 µM 17% | [6]; [15] -10% | [6]; at 50.0 µM 26.4% | [7]; at 1.2 µM 4% | [7]; at 3.7 µM 16% | [7]; at 11.0 µM -4% | [7]; at 33.0 µM -7% | [7]; at 100.0 µM -3% | [8]; [15] 33% | [8]; at 50.0 µM 42.5% | [9]; at 1.2 µM -6% | [9]; at 3.7 µM 6% | [9]; [15] 19% | [9]; at 11.0 µM 10% | [9]; at 33.0 µM 0% | [9]; at 100.0 µM 53% | [10]; at 1.2 µM -14% | [10]; at 3.7 µM -11% | [10]; at 11.0 µM -26% | [10]; at 33.0 µM 6% | [10]; at 100.0 µM 47% | [11]; at 1.2 µM -15% | [11]; at 3.7 µM -21% | [11]; at 11.0 µM -15% | [11]; at 33.0 µM -18% | [11]; at 100.0 µM 23% | [12]; at 1.2 µM -7% | [12]; at 3.7 µM 24% | [12]; at 11.0 µM 19% | [12]; at 33.0 µM 34% | [12]; at 100.0 µM 59% | [13]; [15] 52% | [13]; [16] 48% | [13]; at 50.0 µM 65.7% | [14]; at 1.2 µM -13% | [14]; at 3.7 µM -28% | [14]; at 11.0 µM -23% | [14]; at 33.0 µM -16% | [14]; at 100.0 µM 36%
